Source: PubChem BioAssay (Tox21)
Records with an inconclusive call do not appear. Entries that show only a call come without a potency. The source made the active and inactive calls. Unless noted, the call rests on the fitted dose curve; in most records, active means well fitted curve in the direction sought with a large enough effect in the repeat runs; inconclusive means weak or mixed curves; inactive means no such curve, though single readings can be large; an effect the other way counts as inactive or inconclusive.

Tests used:
[1] = qHTS assay to identify small molecule agonists of the peroxisome proliferator-activated receptor delta (PPARd) signaling pathway - cell viability counter screen (AID 743211); further: nearly all actives have a fitted effect of over 55% in size; further: potency means the concentration at half of the fitted maximal effect
Method in brief: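 Counter screen for cytotoxicity run in parallel with the PPARd reporter screen. Beta-lactamase reporter HEK293H cells exposed to compounds 17 h; ATP-based CellTiter-Glo luminescence quantified viability.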

[2] = qHTS assay to identify small molecule antagonists of the peroxisome proliferator-activated receptor delta (PPARd) signaling pathway - cell viability counter screen (AID 743213); further: nearly all actives have a fitted effect of over 50% in size; further: potency means the concentration at half of the fitted maximal effect
Method in brief: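 Viability counter-screen, qHTS format: PPARd-bla HEK293H, L165041 300 nM final, 17 h compound exposure at 37 C, CellTiter-Glo luminescence after 30 min RT.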

[3] = qHTS assay to identify small molecule agonists of the farnesoid-X-receptor (FXR) signaling pathway - cell viability counter screen (AID 743218); further: nearly all actives have a fitted effect of over 45% in size
Method in brief: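 In GeneBLAzer FXR-UAS-bla HEK 293T cells, compounds act for 16 h at 37 C. Cell viability is then scored in the reporter wells by CellTiter-Glo, 30 min at RT, luminescence.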

[4] = qHTS assay to identify small molecule antagonists of the farnesoid-X-receptor (FXR) signaling pathway - cell viability counter screen (AID 743221; active means well fitted cell-killing curve with a large enough effect in the repeat runs, not every such curve was filed as active; further: nearly all actives have a fitted effect of over 50% in size)
Method in brief: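 Multiplexed counter screen: viability of FXR-bla HEK 293T cells under agonist stimulation by chenodeoxycholic acid (50 uM, final) and test compound for 16 h at 37 C, measured by CellTiter-Glo luminescence in the reporter wells.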

[5] = qHTS assay to identify small molecule agonists of the vitamin D receptor (VDR) signaling pathway - cell viability counter screen (AID 743224); further: series mostly up to about 63 µM; nearly all actives have a fitted effect of over 50% in size
Method in brief: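 VDR-bla cell line, quantitative HTS format; 16 h compound incubation (37C, 5% CO2); ATP-based CellTiter-Glo luminescence measured in the reporter assay wells.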

[6] = qHTS assay to identify small molecule antagonists of the vitamin D receptor (VDR) signaling pathway - cell viability counter screen (AID 743225); further: nearly all actives have a fitted effect of over 50% in size
Method in brief: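 HEK293T VDR-bla; cpd + 1a,25-(OH)2D3 3 nM final, 16 h 37C/5% CO2; B/G FRET substrate 2 h RT; then CellTiter-Glo 30 min RT, luminescence.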

[7] = qHTS assay to identify small molecule agonists of the NFkB signaling pathway (AID 1159509; active means well fitted curve in the direction sought with a large enough effect in the signal ratio in the repeat runs, not every such curve was filed as active; the % refers to the signal ratio; further: series mostly up to about 61 µM)
Method in brief: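 ME-180 NFkB-bla, 2,000 cells/well, overnight plating; cpd pinned in DMSO, 5 h 37 C; B/G FRET substrate 1.5 h RT; ex 405, em 460/530 nm.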

[8] = qHTS assay to identify small molecule agonists of the endoplasmic reticulum stress response signaling pathway (AID 1159516; active means well fitted activation curve with a large enough effect in the signal ratio in the repeat runs, not every such curve was filed as active; the % refers to the signal ratio)
Method in brief: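 ER stress element reporter (bla) in HeLa. 1,500 cells/well, overnight attachment; 5 hr compound; 2 hr RT substrate; dual-emission fluorescence.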

[9] = qHTS assay to identify small molecule agonists of the endoplasmic reticulum stress response signaling pathway - cell viability counter screen (AID 1159517; calls by dose curve)
Method in brief: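 CellTiter-Glo was added to wells already read for beta-lactamase FRET, and luminescence was recorded 30 min later. Cells: ESRE-bla HeLa, 1,500 per well, compound exposure 5 hr at 37 C.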

[10] = qHTS assay to identify small molecule antagonists of the retinoid-related orphan receptor gamma (ROR-gamma) signaling pathway - cell viability counter screen (AID 1159520); further: nearly all actives have a fitted effect of over 50% in size
Method in brief: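 Tet-on ROR gamma CHO cells (1,000/well) were plated 4 hr, given compounds in DMSO for 2 hr at 37 C, then induced with 1 uM final doxycycline for 16 hr. Viability was read as ATP by CellTiter-Glo luminescence after 30 min.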

[11] = biological target: Nuclear receptor ROR-gamma (Homo sapiens) (UniProt P51449); assay: qHTS assay to identify small molecule antagonists of the retinoid-related orphan receptor gamma (ROR-gamma) signaling pathway (AID 1159521; further: nearly all actives have a fitted effect of over 50% in size; further: potency means the concentration at half of the fitted maximal effect)
Method in brief: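 Cells were plated, rested 4 h at 37 C, exposed to compounds for 2 h, then given 1 uM final doxycycline hyclate to induce RORγ expression. After 16 h, ONE-Glo luminescence from the ROR response element reporter was measured.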

[12] = qHTS assay to identify small molecule agonists of the AP-1 signaling pathway (AID 1159526; calls by dose curve)
[13] = biological target: Peroxisome proliferator-activated receptor delta (Homo sapiens) (UniProt Q03181); assay: qHTS assay to identify small molecule agonists of the peroxisome proliferator-activated receptor delta (PPARd) signaling pathway (AID 743212; calls by dose curve)
Peroxisome proliferator-activated receptor delta (Homo sapiens), sequence (Q03181 whole entry, looked up): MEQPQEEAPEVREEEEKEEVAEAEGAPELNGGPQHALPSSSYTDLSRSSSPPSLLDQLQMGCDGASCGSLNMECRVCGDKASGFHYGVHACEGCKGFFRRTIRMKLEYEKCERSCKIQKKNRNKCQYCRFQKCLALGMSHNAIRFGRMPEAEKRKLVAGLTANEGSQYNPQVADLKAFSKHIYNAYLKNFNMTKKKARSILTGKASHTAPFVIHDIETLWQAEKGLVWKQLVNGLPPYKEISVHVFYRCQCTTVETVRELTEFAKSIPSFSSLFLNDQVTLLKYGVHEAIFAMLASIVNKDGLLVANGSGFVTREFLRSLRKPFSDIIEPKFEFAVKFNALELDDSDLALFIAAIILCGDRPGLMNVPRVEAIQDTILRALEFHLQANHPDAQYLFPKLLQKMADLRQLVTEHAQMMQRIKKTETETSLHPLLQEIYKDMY
Method in brief: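 A PPARd-bla HEK293H line with beta-lactamase under an Upstream Activator Sequence is treated with compounds at 37 C. Substrate loading for 2 h at room temperature precedes the fluorescence measurement.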

[14] = biological target: Peroxisome proliferator-activated receptor delta (Homo sapiens) (UniProt Q03181); assay: qHTS assay to identify small molecule antagonists of the peroxisome proliferator-activated receptor delta (PPARd) signaling pathway (AID 743215; active means well fitted inhibition curve with a large enough effect in the signal ratio in the repeat runs, not every such curve was filed as active; the % refers to the signal ratio;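 further: cells stimulated with agonist L165041 at 300 nM final during compound exposure; series mostly up to about 62 µM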)
Method in brief: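 Antagonist-mode beta-lactamase reporter screen: HEK293H cells with UAS-bla under PPARd control, stimulated by 300 nM L165041 (final) alongside test compound for 17 h at 37 C, then FRET fluorescence after 2 h substrate incubation.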

[15] = biological target: Vitamin D3 receptor (Homo sapiens) (UniProt P11473); assay: qHTS assay to identify small molecule agonists of the vitamin D receptor (VDR) signaling pathway (AID 743222; calls by dose curve)
Vitamin D3 receptor (Homo sapiens), sequence (P11473 whole entry, looked up): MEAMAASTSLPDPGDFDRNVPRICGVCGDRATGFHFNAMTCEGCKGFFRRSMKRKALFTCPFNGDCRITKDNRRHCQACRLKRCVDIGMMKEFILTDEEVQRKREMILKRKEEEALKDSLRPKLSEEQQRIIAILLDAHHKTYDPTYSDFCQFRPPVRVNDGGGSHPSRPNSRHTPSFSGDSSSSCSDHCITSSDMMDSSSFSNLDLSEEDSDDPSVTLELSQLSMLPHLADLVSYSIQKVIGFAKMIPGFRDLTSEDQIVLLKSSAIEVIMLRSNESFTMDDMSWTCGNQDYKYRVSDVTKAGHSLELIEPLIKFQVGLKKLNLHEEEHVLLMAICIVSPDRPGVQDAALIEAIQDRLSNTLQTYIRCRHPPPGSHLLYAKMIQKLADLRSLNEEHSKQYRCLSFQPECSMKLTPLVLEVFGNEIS
Method in brief: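 Agonist activity measured in VDR-bla reporter cells. Exposure 16 h, 37C, 5% CO2; detection by B/G FRET substrate, 2 h RT.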

[16] = biological target: Vitamin D3 receptor (Homo sapiens) (UniProt P11473); assay: qHTS assay to identify small molecule antagonists of the vitamin D receptor (VDR) signaling pathway (AID 743223; active means well fitted inhibition curve with a large enough effect in the signal ratio in the repeat runs, not every such curve was filed as active; the % refers to the signal ratio)
Method in brief: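 Cells carrying a VDR-driven beta-lactamase reporter (VDR-bla) were co-treated with compound and 3 nM final 1alpha,25-dihydroxyvitamin D3 for 16 h at 37C; reporter activity was measured as FRET substrate fluorescence after 2 h at room temperature.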

[17] = qHTS assay to identify small molecule agonists of the AP-1 signaling pathway - cell viability counter screen (AID 1159525; calls by dose curve; further: nearly all actives have a fitted effect of over 55% in size; further: potency means the concentration at half of the fitted maximal effect)
Method in brief: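 ME-180 AP-1-bla, 2500 cells/well, Opti-MEM + 0.5% dialyzed FBS; overnight 37 °C; cpd 15-pt titration, 5 h 37 °C; CellTiter-Glo 30 min RT; luminescence read; normalised to TOAB and DMSO controls.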

[18] = biological target: Bile acid receptor (Homo sapiens) (UniProt Q96RI1); assay: qHTS assay to identify small molecule antagonists of the farnesoid-X-receptor (FXR) signaling pathway (AID 743217; active means well fitted inhibition curve with a large enough effect in the signal ratio in the repeat runs, not every such curve was filed as active; the % refers to the signal ratio)
Bile acid receptor (Homo sapiens), sequence (Q96RI1 whole entry, looked up): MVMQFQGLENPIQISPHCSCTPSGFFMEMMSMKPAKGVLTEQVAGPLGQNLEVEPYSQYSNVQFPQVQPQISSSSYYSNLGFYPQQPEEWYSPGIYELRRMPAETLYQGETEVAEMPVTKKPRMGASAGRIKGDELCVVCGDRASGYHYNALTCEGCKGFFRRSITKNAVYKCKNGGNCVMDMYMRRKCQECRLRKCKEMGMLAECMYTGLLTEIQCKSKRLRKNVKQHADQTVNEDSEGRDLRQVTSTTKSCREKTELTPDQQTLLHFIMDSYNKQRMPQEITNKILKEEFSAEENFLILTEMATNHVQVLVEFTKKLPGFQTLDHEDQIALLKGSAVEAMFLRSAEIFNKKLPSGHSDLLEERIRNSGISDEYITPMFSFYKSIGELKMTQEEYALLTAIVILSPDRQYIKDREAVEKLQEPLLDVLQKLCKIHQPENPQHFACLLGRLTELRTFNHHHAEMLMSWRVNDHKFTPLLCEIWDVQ
Method in brief: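 Beta-lactamase reporter under UAS control in HEK 293T cells; compound exposure 16 h at 37 °C in the presence of chenodeoxycholic acid (50 uM final); signal from B/G FRET substrate after 2 h at room temperature.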

[19] = biological target: Bile acid receptor (Homo sapiens) (UniProt Q96RI1); assay: qHTS assay to identify small molecule agonists of the farnesoid-X-receptor (FXR) signaling pathway (AID 743220; active means well fitted activation curve with a large enough effect in the signal ratio in the repeat runs, not every such curve was filed as active; the % refers to the signal ratio)
Method in brief: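 Beta-lactamase reporter under UAS control in GeneBLAzer FXR HEK 293T cells (5000/well) measured with LiveBLAzer FRET substrate after 2 h at room temperature. Compound exposure lasted 16 h at 37C.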

| SMILES | Potency [1] | Potency [2] | Potency [3] | Potency [4] | Potency [5] | Potency [6] | Potency [7] | Potency [8] | Potency [9] | Potency [10] | Potency [11] | Potency [12] | Potency [13] | Potency [14] | Potency [15] | Potency [16] | Potency [17] | Potency [18] | Potency [19] |
| --- | --- | --- | --- | --- | --- | --- | --- | --- | --- | --- | --- | --- | --- | --- | --- | --- | --- | --- | --- |
| CC(C)(C)CC(=O)OCC(=O)[C@@]1(O)CC[C@H]2[C@@H]3CCC4=CC(=O)C=C[C@]4(C)[C@H]3[C@@H](O)C[C@@]21C | inactive | inactive | inactive | inactive | inactive | inactive | inactive | inactive | inactive | inactive | 26.6 µM (active) | inactive | – | – | – | – | – | – | – |
| COc1ccccc1N1CCN(CC(O)COc2cccc3ccccc23)CC1 (stereo unspecified) | 26.6 µM (active) | 29.8 µM (active) | inactive | inactive | inactive | inactive | inactive | inactive | inactive | inactive | – | – | inactive | inactive | inactive | inactive | 23.9 µM (active) | – | – |
| C1C[C@@H]2[C@H]3CC[C@H](C3)[C@@H]2C1 | inactive | inactive | inactive | inactive | inactive | inactive | inactive | inactive | inactive | inactive | inactive | – | – | inactive | inactive | inactive | – | – | – |
| Cc1cccc(O)c1N | inactive | inactive | inactive | inactive | inactive | inactive | inactive | inactive | inactive | inactive | 13.8 µM (active) | – | – | – | – | – | 44.1 µM (active) | inactive | inactive |
| CCC=CC#N | inactive | inactive | – | inactive | inactive | – | inactive | inactive | inactive | inactive | – | inactive | inactive | – | – | – | inactive | – | – |
